Among the data in PubChem BioAssay (Tox21) are Potency values, retold here.

Records with an inconclusive call do not appear. Entries that show only a call come without a potency. Activity calls are given as the source filed them. Calls follow the shape of the dose curve; as a rule, active = well fitted activation curve with a large enough effect in the repeat runs; inconclusive = weak or mixed curves; inactive = no such curve, though single readings can be large or run the other way.

This assay is described as follows: qHTS assay for small molecules that induce genotoxicity in human embryonic kidney cells expressing luciferase-tagged ATAD5 (AID 651632). Also: nearly all actives have a fitted effect of over 15% in size. The following applies: HEK293T ATAD5-luciferase induction, 16 h; series mostly up to 83.3 µM. Put shortly:
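Luminescent reporter readout, HEK293T ATAD5-luc line: 16 hr drug exposure (37C, 5% CO2) followed by Amplite, 30 min RT.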
On the technique in general: qHTS replaces the single test concentration by a dilution series.
As to `NCC(=O)CCC(=O)O`, the Potency result was “inactive”.

On to `O=C1OC(=O)C2C3C=CC(C3)C12` (stereo not drawn), for which the Potency result is “inactive”.

In the case of `C=C(C)C(=O)OCCOCC`, the Potency entry was “inactive”.

Regarding `CC1(c2ccccc2)OC(C(=O)O)=CC1=O` (stereo not drawn), the Potency entry is “inactive”.

As to `C[N+](C)(C)CCOC(=O)CCC(=O)OCC[N+](C)(C)C`, the Potency result is “inactive”.

As for `CCOC(=O)Cc1cccc2ccccc12`, the Potency entry was “inactive”.

As for `CC(=O)c1ccc2c(c1)N(CCCN(C)C)c1ccccc1S2`, the Potency entry is “inactive”.

In the case of `CN1CCN(C(c2ccccc2)c2ccccc2)CC1`, the Potency result is “inactive”.

For the compound `Clc1ccc(Cn2c(CN3CCCC3)nc3ccccc32)cc1`, the Potency entry was “inactive”.

With `CC1=CC=C(C(C)C)CC1`, the Potency entry was “inactive”.

In the case of `C[C@H]1C[C@H]2[C@@H]3CCC4=CC(=O)C=C[C@]4(C)[C@@]3(Cl)[C@@H](O)C[C@]2(C)[C@@]1(O)C(=O)CO`, the Potency result was “inactive”.

In the case of `CCCCCCCCO[C@@H]1O[C@H](CO)[C@@H](O)[C@H](O)[C@H]1O`, the Potency result is “inactive”.

For the compound `CC(C)(O)c1ccc(CNC(=O)c2cccnc2Oc2ccc(F)cc2)cc1`, the Potency result was “inactive”.

Take `c1ccc(CNCCNCc2ccccc2)cc1`: the Potency entry was “inactive”.

As for `COC(C)OC`, the Potency entry was “inactive”.

For the compound `CC(COCCO)OCCO` (stereo not drawn), the Potency result was “inactive”.

On to `O=S(=O)(Oc1ccc(Cl)cc1)c1ccccc1`, for which the Potency entry is “inactive”.

On to `COS(=O)(=O)C(F)(F)F`, for which the Potency entry was “inactive”.

On to `CCNc1cc(O)ccc1C`, for which the Potency result was “inactive”.

For the compound `Nc1cccc([N+](=O)[O-])c1`, the Potency entry is “inactive”.

For the compound `CC/C=C\CCOC(=O)CC`, the Potency result is “inactive”.

With `O=C(c1ccc(F)cc1)C1CCN(CCn2c(=S)[nH]c3ccccc3c2=O)CC1`, the Potency entry was “inactive”.

Regarding `CCN(CC)c1ccc2c(-c3ccccc3C(=O)O)c3ccc(=[N+](CC)CC)cc-3oc2c1`, the Potency entry was “inactive”.

In the case of `CC(C)CC(=O)C1C(=O)c2ccccc2C1=O`, the Potency entry is “inactive”.

For the compound `ClCCOCCOCCCl`, the Potency result is “inactive”.

As for `CCCCc1ncc(/C=C(\Cc2cccs2)C(=O)O)n1Cc1ccc(C(=O)O)cc1`, the Potency entry is “inactive”.

As to `CN(C)C(=O)NC1(c2ccccc2)CCN(CC[C@@]2(c3ccc(F)c(F)c3)CN(C(=O)c3ccccc3)CCO2)CC1`, the Potency result is “inactive”.

With `CC(=O)NO`, the Potency result was “inactive”.

In the case of `COc1cc2nc(N3CCN(C(=O)C4COc5ccccc5O4)CC3)nc(N)c2cc1OC` (stereo not drawn), the Potency entry was “inactive”.

For the compound `CC1=CCCC(C)(C)C12CCC(C)O2` (stereo not drawn), the Potency result was “inactive”.

Regarding `Nc1ccccc1S(=O)(=O)c1ccccc1`, the Potency entry was “inactive”.

Consider `COc1ccc(C(=O)c2ccc(OC)cc2O)c(O)c1`, for which the Potency entry is “inactive”.

On to `C#CCN(C)CCCOc1ccc(Cl)cc1Cl`, for which the Potency result is “inactive”.

On to `C=CC1CC2C=CC1C2` (stereo not drawn), for which the Potency entry was “inactive”.

For `CC(=O)c1ccc2c(c1)N(CCCN1CCC(CCO)CC1)c1ccccc1S2`, the Potency entry was “inactive”.

As for `COC(=O)c1ccc(I)cc1S(=O)(=O)NC(=O)Nc1nc(C)nc(OC)n1`, the Potency entry was “inactive”.

Consider `C=C1[C@H]2CC[C@@H]3[C@H]2C(C)(C)CCC[C@]13C`, for which the Potency result was “inactive”.

For the compound `COC(=O)C1=C(C)NC(COC(N)=O)=C(C(=O)OC(C)C)C1c1cccc(Cl)c1Cl` (stereo not drawn), the Potency result was “inactive”.
